{"source": "ChEMBL document CHEMBL4513216", "about": "“Probing the Open Global Health Chemical Diversity Library for Multistage-Active Starting Points for Next-Generation Antimalarials” (ACS Infect Dis, 2020)", "note": "Hit rate of the full screen: of about 69,000 compounds, about 8,600 (12%) showed an effect of 50% or more. This is one part of a sample in which strong results are shown more often than they occur.", "data": [{"system": "Plasmodium berghei", "assay": "Screen against P. berghei liver stage (PbLuc), transformed with Luciferase, at 10uM", "type": "functional, HepG2", "details": "tested at 10 uM", "units": {"INHIBITION": "%"}, "values": [{"molecule": "CN(Cc1ccccc1C(F)(F)F)C(C(N)=O)c1ccccc1", "note": "(stereo unspecified)", "INHIBITION": 36.3}, {"molecule": "CN(CCN1CCOCC1)S(=O)(=O)CC1CCCC1", "INHIBITION": 38.7}, {"molecule": "COc1cccc(C2c3c(n[nH]c3C)N=C3COC(=O)C32)c1O", "note": "(stereo unspecified)", "INHIBITION": 48}, {"molecule": "O=C(NCc1ccccn1)Nc1cc(C(F)(F)F)c[nH]c1=O", "INHIBITION": 57.2}, {"molecule": "CNCc1cnc(Nc2ccccc2)nc1", "INHIBITION": 39.9}, {"molecule": "CC(C)(C(=O)NCC(=O)NC1CC1)c1ccccc1F", "INHIBITION": 19.4}, {"molecule": "Cc1cnc(N2CCC3(CCC(C(=O)NC(C)C)C3)CC2)nc1", "note": "(stereo unspecified)", "INHIBITION": 11.3}, {"molecule": "Cc1ccc(CN2CC[C@H]3[C@H](CC(Cn4cccn4)N3C)C2)s1", "note": "(stereo partly specified)", "INHIBITION": 25.3}, {"molecule": "COCC1CCN(C(=O)c2cc(O)nc(CC(C)C)c2)CC1", "INHIBITION": 51.1}, {"molecule": "Cc1cc2c(cc1C)OC1(C=C2)CCN(CC(=O)N2CCOCC2)CC1", "INHIBITION": 19.5}, {"molecule": "CCc1csc(C2CCCN(C(=O)c3cnn(CC)c3)C2)n1", "note": "(stereo unspecified)", "INHIBITION": -19.7}, {"molecule": "COc1ccc(S(=O)(=O)N2CCC[C@@H]3CN(C(=O)C4CC4)C[C@@H]32)cc1F", "INHIBITION": 40.75}, {"molecule": "O=C1NCCCc2c1oc1ccc(O)c(CN3CCOCC3)c21", "INHIBITION": 58.1}, {"molecule": "CCC1(C)Cc2ccccc2-c2nc(NCCCO)nc(O)c21", "note": "(stereo unspecified)", "INHIBITION": 28.4}, {"molecule": "Cc1nc(CN2CCCC23CCN(c2nc4ccccc4s2)CC3)co1", "INHIBITION": 14.1}, {"molecule": "CN(Cc1ccccc1CNC(=O)C1CNC(=O)N1)C1CCCCC1", "note": "(stereo unspecified)", "INHIBITION": 57.7}, {"molecule": "COCCN1CCCN(C(=O)c2oc(C)nc2C)CC1", "INHIBITION": 33.4}, {"molecule": "CCCNC(=O)c1sc(Nc2ccc(Cl)cn2)nc1C", "INHIBITION": -19.7}, {"molecule": "CC(OCC1CC1)C(=O)Nc1nccn1Cc1ccccc1", "note": "(stereo unspecified)", "INHIBITION": 44.7}, {"molecule": "O=S1(=O)C[C@@H]2[C@H](C1)N(Cc1ncc[nH]1)CCN2CCCc1ccccc1", "INHIBITION": 34.275}, {"molecule": "O=C(NCc1ccco1)[C@@H]1CCO[C@@H]2CCN(C3CCOCC3)C[C@H]21", "INHIBITION": 11.3}, {"molecule": "CC(C)(NC(=O)Cc1ccccc1F)C(=O)O", "INHIBITION": -16}, {"molecule": "O=c1[nH]c(COc2ccccc2Cl)nc2c1CCNC2", "INHIBITION": 2.15}, {"molecule": "COc1ccc(-c2ccc(C3CNCCO3)nc2)cc1", "note": "(stereo unspecified)", "INHIBITION": 91.6}, {"molecule": "CN(C)c1cc(CNC(=O)c2cc(F)ccc2F)ccn1", "INHIBITION": -2.53}, {"molecule": "Cc1ccc(CN(C)Cc2cnc(N3CCOCC3)s2)o1", "INHIBITION": 35.8}, {"molecule": "CC(C)C1CCCN1CCCc1nc(-c2cccs2)no1", "note": "(stereo unspecified)", "INHIBITION": -4.94}, {"molecule": "COc1cc(C2(C(=O)NC3CCN(C4CC4)CC3)CC2)ccc1C", "INHIBITION": 51.5}, {"molecule": "Cc1cccc(CNCC2COC3(CCCCC3)O2)c1C", "note": "(stereo unspecified)", "INHIBITION": -3.77}, {"molecule": "N#CCCN(C(=O)CN1CCCC1c1ccsc1)c1ccccc1", "note": "(stereo unspecified)", "INHIBITION": -2.95}, {"molecule": "Cc1nc(C)n(CC2CCCN2CC(=O)N(C)Cc2ccc(C)o2)n1", "note": "(stereo unspecified)", "INHIBITION": 74.2}, {"molecule": "O=C(CCn1c(C(F)F)cc2cccnc21)NC1CCCCC1", "INHIBITION": 14.7}, {"molecule": "O=C(NCCc1nncn1C1CC1)c1cnn(Cc2ccccc2)c1", "INHIBITION": 4.13}, {"molecule": "c1csc(CN2CC[C@H]3O[C@@H](COCC4CC4)CC[C@H]32)c1", "INHIBITION": 73}, {"molecule": "Cc1cc(NCCCc2c(C)noc2C)nc(N)n1", "INHIBITION": 35}, {"molecule": "CC(C1CCN(Cc2ccc(N(C)C)nc2)CC1)N1CCOCC1", "note": "(stereo unspecified)", "INHIBITION": 36.2}, {"molecule": "O=C(c1c[nH]cn1)N1CCC(F)(F)C2(CCN(c3ccccn3)C2)C1", "note": "(stereo unspecified)", "INHIBITION": 34.6}, {"molecule": "CC(C)c1cc(C(=O)N2C[C@@H]3CC[C@H]2CN(Cc2ccccn2)C3)no1", "INHIBITION": 41.8}, {"molecule": "O=C(CCCc1cn[nH]c1)N1C[C@@H](CN2CCOCC2)[C@@H](CO)C1", "INHIBITION": 2.3}, {"molecule": "CC(C)CNC(=O)c1nnsc1-c1ccccc1", "INHIBITION": 2.69}, {"molecule": "Cc1nnc(N2CCCC3(CN(Cc4ccc(C)s4)CCO3)C2)o1", "note": "(stereo unspecified)", "INHIBITION": 1.81}, {"molecule": "CCN1CC2(CCN(C(=O)C(C)Oc3cccc(Cl)c3)CC2)OC1=O", "note": "(stereo unspecified)", "INHIBITION": 14.9}, {"molecule": "CC(C)(C)c1cnc(CN2CCC(NC(=O)CC3CCCC3)CC2)o1", "INHIBITION": 28.7}, {"molecule": "O=C(CCc1ccncc1)N1CCCC(n2cccn2)C1", "note": "(stereo unspecified)", "INHIBITION": 24.39}, {"molecule": "COCC(=O)N1CCC(c2cc(C(F)(F)F)c3c(C)noc3n2)CC1", "INHIBITION": 9.93}, {"molecule": "CC1CCN(c2ccc(C(=O)N3CCCC3c3ccc[nH]3)cn2)CC1", "note": "(stereo unspecified)", "INHIBITION": 27}, {"molecule": "O=C(c1ccoc1)N1CC[C@@H]2O[C@@H](COCc3ccncc3)CC[C@@H]21", "INHIBITION": 52}, {"molecule": "c1nc(N2CCCC2)ncc1CN1CCCC(CN2CCCCC2)C1", "note": "(stereo unspecified)", "INHIBITION": 21.1}, {"molecule": "CCN(Cc1noc(CC(C)C)n1)Cc1ccccc1C", "INHIBITION": 42.4}, {"molecule": "CSc1nc2ccsc2c(=O)n1CC(=O)NC1CCCC1", "INHIBITION": -58.7}, {"molecule": "N#Cc1cn(C2CC2)c(=O)n(CC(O)c2ccccc2C(F)(F)F)c1=O", "note": "(stereo unspecified)", "INHIBITION": 29.4}, {"molecule": "CNC(=O)C1(CCCc2ccccn2)CN(Cc2nccn2C)C1", "INHIBITION": -40.1}, {"molecule": "CCn1nc(C)c2nc(C(C)C)nc(NCC(C)C)c21", "INHIBITION": 47.4}, {"molecule": "Cc1ccccc1C1CN(c2cnn(C)c(=O)c2Cl)CCO1", "note": "(stereo unspecified)", "INHIBITION": -3.35}, {"molecule": "COc1ccc(-n2ccc(C(=O)N(C)C(C)C3(C)CC3)n2)cc1", "note": "(stereo unspecified)", "INHIBITION": 29.1}, {"molecule": "COCCN1CCCn2cnc(CN(C)C(C)C)c2C1", "INHIBITION": 21.7}, {"molecule": "CCc1nc(CCn2cc(-c3nccn3C)nn2)no1", "INHIBITION": 23}, {"molecule": "Cc1nn(C)c(Cl)c1C1CCCN1Cc1ccc(C(N)=O)cc1", "note": "(stereo unspecified)", "INHIBITION": -1.14}, {"molecule": "O=C1NC2(CCNCC2)CC1c1ccncc1", "note": "(stereo unspecified)", "INHIBITION": 33.4}, {"molecule": "COCCNc1ccc(CNC(=O)Nc2cn[nH]c2)cc1", "INHIBITION": 6.14}, {"molecule": "CC(C)CC(=O)N1CC[C@@H]2[C@H](CC1)N(Cc1cccnc1)CCS2(=O)=O", "INHIBITION": 20.4}, {"molecule": "COc1ccc2c(ccn2CCC(=O)NCCC(=O)O)c1", "INHIBITION": 42.1}, {"molecule": "CCSCCC(C)N(C)C(=O)c1ccc(C)o1", "note": "(stereo unspecified)", "INHIBITION": 85.2}, {"molecule": "Nc1cc2c(nn1)CCN(C(=O)c1cccc3c1OCO3)C2", "INHIBITION": -16}, {"molecule": "O=C(NCc1nc(NC2CCCC2)c2cc(Cl)ccc2n1)c1cscn1", "INHIBITION": 54.6}, {"molecule": "O=C(NC[C@]12COC[C@H]1CN(Cc1nccs1)C2)c1ccsc1", "INHIBITION": 7.31}, {"molecule": "O=C(Nc1ccnn1Cc1ccccc1Cl)C1CCS(=O)(=O)C1", "note": "(stereo unspecified)", "INHIBITION": -4.12}, {"molecule": "Cc1noc(C2CCC3(CCN(C(=O)c4ccn(C)n4)CC3)O2)n1", "note": "(stereo unspecified)", "INHIBITION": -0.371}, {"molecule": "CCOc1ccc(C#N)cc1NCC(=O)NC1(C#N)CCCC1", "INHIBITION": -2.53}, {"molecule": "O=C(C1CC1)N1CCN2C[C@@H](CO)[C@H](c3ccccc3)[C@H]2C1", "INHIBITION": 49.5}, {"molecule": "CC(C)Cc1nc(CN2CCOC(Cn3cccn3)C2)no1", "note": "(stereo unspecified)", "INHIBITION": 28.8}]}]}
